According to publication PMC4336329 (PLoS ONE, 2015):
The campaign covered roughly 310,000 compounds. About 14,000 (4.5%) showed an effect of 50% or more. Effects have a minus sign here. The sample as a whole holds a higher share of strong results than the screen did.

Each compound was assayed against human ether-à-go-go-related gene (hERG) potassium channel (human, UniProt Q12809) (assay: primary screen, population patch clamp on CHO cells stably expressing hERG; higher = less effect of the substance).
human ether-à-go-go-related gene (hERG) potassium channel, sequence (Q12809 whole entry, looked up): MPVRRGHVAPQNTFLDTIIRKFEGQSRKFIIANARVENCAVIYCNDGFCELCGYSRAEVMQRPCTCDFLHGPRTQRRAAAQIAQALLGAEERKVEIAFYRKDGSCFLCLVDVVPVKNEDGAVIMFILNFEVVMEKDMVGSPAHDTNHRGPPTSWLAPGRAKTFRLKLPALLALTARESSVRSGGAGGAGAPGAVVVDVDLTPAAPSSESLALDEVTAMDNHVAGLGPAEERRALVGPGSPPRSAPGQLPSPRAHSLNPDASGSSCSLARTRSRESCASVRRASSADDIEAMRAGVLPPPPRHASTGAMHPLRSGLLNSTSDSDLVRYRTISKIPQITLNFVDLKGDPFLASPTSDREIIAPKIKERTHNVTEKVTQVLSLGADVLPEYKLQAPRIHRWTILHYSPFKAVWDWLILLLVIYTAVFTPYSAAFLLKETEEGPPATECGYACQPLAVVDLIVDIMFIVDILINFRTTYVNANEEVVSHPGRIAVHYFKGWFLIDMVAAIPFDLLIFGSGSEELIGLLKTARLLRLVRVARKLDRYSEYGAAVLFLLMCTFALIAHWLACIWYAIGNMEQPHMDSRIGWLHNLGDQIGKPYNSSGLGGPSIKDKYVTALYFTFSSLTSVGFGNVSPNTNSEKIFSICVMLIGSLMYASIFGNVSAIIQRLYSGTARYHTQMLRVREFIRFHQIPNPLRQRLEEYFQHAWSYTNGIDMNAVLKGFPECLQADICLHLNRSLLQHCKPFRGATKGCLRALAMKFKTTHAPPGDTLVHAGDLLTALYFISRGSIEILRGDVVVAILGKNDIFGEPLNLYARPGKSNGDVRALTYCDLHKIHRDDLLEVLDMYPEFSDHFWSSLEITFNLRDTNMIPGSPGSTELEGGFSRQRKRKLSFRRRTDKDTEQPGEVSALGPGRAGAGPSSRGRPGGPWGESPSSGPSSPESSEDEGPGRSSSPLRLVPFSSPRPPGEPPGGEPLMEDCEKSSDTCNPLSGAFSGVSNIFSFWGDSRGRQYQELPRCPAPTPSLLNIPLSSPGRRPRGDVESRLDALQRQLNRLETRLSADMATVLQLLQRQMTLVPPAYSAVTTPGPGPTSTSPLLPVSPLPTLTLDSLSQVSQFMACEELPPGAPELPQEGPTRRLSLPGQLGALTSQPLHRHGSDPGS
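Further: peak tail current of the secondary pulse compared with the same well before compound.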

| SMILES | hERG current change (%, negative = inhibition) at 10uM [%] |
| --- | --- |
| O=C(N/N=C/c1ccncc1)c1cccc([N+](=O)[O-])c1 | -5.83 |
| Nc1nc2n(n1)C(c1cccs1)CC(c1ccc(F)cc1)N2 (stereo not shown) | -33.9 |
| CN(CCc1nc2ccc(Cl)cc2[nH]1)Cc1nc(CC2CC2)no1 | -50.8 |
| O=C(NCC(c1cccs1)N1CCc2ccccc21)c1ccccc1 (stereo not shown) | 15.3 |
| Cc1ccc(-c2nc(=O)[nH]c3ccccc23)cc1 | -20 |
| O=C1OC(c2ccc(Br)cc2)=N/C1=C\c1ccco1 | 26.3 |
| Cc1cc2c(cc1S(=O)(=O)NCc1ccc(Cl)cc1)OCC(=O)N2 | -57.9 |
| Cc1cc(C)n(-c2ccc(NC(=O)C3CCN(Cc4ccc(C)o4)CC3)cc2)n1 | -16.6 |
| CCCn1c(NC(=O)c2ccco2)nc2ccccc21 | 9.09 |
| O=C(NCc1ccc(Cl)cc1)C(=O)NCC(c1cccnc1)N1CCN(c2ccc(F)cc2)CC1 (stereo not shown) | -45.5 |
| Cc1cc(C)n(CC(=O)NNC(=O)c2cccc(C(F)(F)F)c2)n1 | 12.7 |
| COc1ccc(-n2ccnc2CN2CCCC(CO)(Cc3cccc(OC)c3)C2)cc1 (stereo not shown) | -24.2 |
| Cc1ccc(Sc2nc(-c3ccccc3)nnc2C(F)(F)F)cc1 | 11.7 |
| Cl.O=C(COc1ccccc1Cc1ccccc1)NCCCN1CCOCC1 | -32.1 |
| CN(C)S(=O)(=O)c1ccc(Cl)c(C(=O)NC2CCCCCCC2)c1 | 7.33 |
| C/C(=N\Nc1nc(C(C)(C)C)cs1)c1ccccc1 | 16.4 |
| CCNS(=O)(=O)c1ccc(CCC(=O)NCc2ccccc2)cc1 | -19.6 |
| Oc1oc(-c2ccccc2)nc1C=NCc1ccncc1 | -7.6 |
| CCOCCCN(C)C1CCN(C(=O)c2oc3ccccc3c2NC(=O)COc2cccc(C)c2)CC1 | -82.2 |
| O=c1[nH]c(C2CCCN(S(=O)(=O)c3ccccc3)C2)nc2c1nnn2Cc1ccc(OC(F)(F)F)cc1 (stereo not shown) | 26.6 |
| C=CCOC(=O)C1=C[C@H](c2cn(C(C)=O)c3ccccc23)C[C@H](OCCCCO)O1 | -38.7 |
| Cc1ccccc1CCNCc1cc2cccc(C)c2[nH]c1=O | -52.2 |
| Cc1ccc(OC(=O)c2ccc(N3CCOCC3)c([N+](=O)[O-])c2)cc1 | -4.31 |

| SMILES | hERG current change (%, negative = inhibition) at 10uM [%] |
| --- | --- |
| O=c1c2c(-c3cccs3)csc2ncn1-c1ccccc1 | -28.3 |
| Cc1ccc(C(=O)c2c3ccccc3[n+]([O-])n2CCC(N)=O)cc1 | -5.98 |
| CCOc1ccc(N2CC(C(=O)NCCc3ccc(S(N)(=O)=O)cc3)CC2=O)cc1 (stereo not shown) | 12.1 |
| COc1ccccc1Nc1nnc(SCC(=O)N2CCCC2=O)s1 | -11.4 |
| CCn1c(O)c(/C=N/NC(=O)c2ccccc2)c(=O)n(CC)c1=S | 13.6 |
| Cc1ccc(-c2csc3nc[nH]c(=S)c23)cc1C | 27.5 |
| CC1=C(c2ccccc2)[N+](=O)C2(CCCCC2)N1[O-] | -4.49 |
| COc1ccc(S(=O)(=O)NNC(=O)c2sccc2-n2cccc2)cc1 | 2 |
| O=C(NCCCN1CCN(CCCNC(=O)c2ccc(F)cc2)CC1)c1ccc(F)cc1 | -51.1 |
| COc1ccc(C(CNC(=O)c2cccc(S(=O)(=O)NCc3ccccc3)c2)N2CCOCC2)cc1 (stereo not shown) | -40 |
| CCOc1ccc(N2CC(C(=O)Nc3nnc(Cc4ccccc4)s3)CC2=O)cc1 (stereo not shown) | 4.73 |
| O=C(Nc1ccc(Cl)c(S(=O)(=O)N2CCOCC2)c1)[C@@H]1CCCN1C(=O)c1cccs1 | -57.6 |
| Cc1cc(-c2ccc(N3CCOCC3)cc2)nc2ccccc12.Cl | 3.53 |
| Cn1ncc2c(Nc3ccc(O)cc3)nc(Cl)nc21 | 5.53 |
| Cl.O=C(CN1CCOCC1)c1ccc(Br)cc1 | 18 |
| C/C(=N/NC(N)=S)c1ccc(Br)s1 | 16.8 |
| CCCCn1c(SCc2nc3ccccc3s2)nc2cc(S(N)(=O)=O)ccc21 | -37.5 |
| CCn1cc(/C=N\NC(=O)Cc2ccc(Cl)cc2)cn1 | -12 |
| CCCNC(=O)CCn1c(-c2ccc(C)cc2)cc(C(=O)OCC)c1C | -6.08 |
| CCCN(CCC)C(=O)/C=C/c1cccc([N+](=O)[O-])c1 | -34.5 |
| CSc1nc2c(cc1C#N)CCCCC2 | 7.65 |
| O=C(NCc1nc2ccccc2[nH]1)C1=C[C@@H](c2ccc(Br)cc2)C[C@@H](OCCCCO)O1 | -65.9 |
| COCCN(Cc1cc2cc(C)ccc2[nH]c1=O)S(=O)(=O)c1ccc(Cl)cc1 | 16.4 |
